High-throughput results: PubChem BioAssay, several laboratories
HGIII-sPLA2 inh: Inhibits HGIII-sPLA2 liposome hydrolysis, primary screen; inhibition, % at 12.2 µM; QFRET BODIPY PC-A2 liposome hydrolysis, fluorescence; actives 0.56% (n = 370,000);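 active = inhibition above mean plus 3 SD of compounds lying within the high and low control bounds, cut at about 19% in these data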
Rin1 Abl inh: human Rin1-Abl interaction inhibition. P00519+Q13671. TR-FRET Rin1/Abl binding, biochemical. inhibition, % at 7.35 µM. actives 0.4% (n = 360,000); in the data active = inhibition above about 5%, passing the limit was not always enough
Target sequence (P00519 whole entry, looked up): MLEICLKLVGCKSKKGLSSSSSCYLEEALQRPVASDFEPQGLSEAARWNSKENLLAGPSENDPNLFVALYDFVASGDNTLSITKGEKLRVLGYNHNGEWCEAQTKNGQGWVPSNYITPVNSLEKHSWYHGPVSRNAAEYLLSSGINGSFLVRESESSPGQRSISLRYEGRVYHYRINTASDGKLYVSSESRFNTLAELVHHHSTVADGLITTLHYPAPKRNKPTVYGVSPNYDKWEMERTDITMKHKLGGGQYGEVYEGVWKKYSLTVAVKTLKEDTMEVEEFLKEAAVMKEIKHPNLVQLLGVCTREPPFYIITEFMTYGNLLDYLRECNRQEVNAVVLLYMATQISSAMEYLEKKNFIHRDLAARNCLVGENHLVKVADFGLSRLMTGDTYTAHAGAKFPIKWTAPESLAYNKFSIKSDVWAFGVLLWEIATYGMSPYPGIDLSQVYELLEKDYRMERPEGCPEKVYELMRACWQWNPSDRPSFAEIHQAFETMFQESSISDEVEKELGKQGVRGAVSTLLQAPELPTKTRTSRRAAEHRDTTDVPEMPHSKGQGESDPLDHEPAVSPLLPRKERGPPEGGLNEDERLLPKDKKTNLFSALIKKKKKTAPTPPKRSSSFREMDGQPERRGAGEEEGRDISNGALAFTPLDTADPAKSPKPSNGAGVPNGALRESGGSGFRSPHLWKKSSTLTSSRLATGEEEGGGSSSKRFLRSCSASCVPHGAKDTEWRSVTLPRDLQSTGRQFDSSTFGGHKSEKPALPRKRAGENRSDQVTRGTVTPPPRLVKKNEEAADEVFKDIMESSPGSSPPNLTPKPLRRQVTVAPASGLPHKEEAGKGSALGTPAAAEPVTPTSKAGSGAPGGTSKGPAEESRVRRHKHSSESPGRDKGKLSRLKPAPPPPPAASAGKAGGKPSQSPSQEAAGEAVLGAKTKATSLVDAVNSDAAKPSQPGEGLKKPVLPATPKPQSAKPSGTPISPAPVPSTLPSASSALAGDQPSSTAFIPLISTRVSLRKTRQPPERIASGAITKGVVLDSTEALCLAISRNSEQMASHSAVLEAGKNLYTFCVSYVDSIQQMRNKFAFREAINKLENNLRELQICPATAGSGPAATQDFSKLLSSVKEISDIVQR
Target sequence (Q13671 whole entry, looked up): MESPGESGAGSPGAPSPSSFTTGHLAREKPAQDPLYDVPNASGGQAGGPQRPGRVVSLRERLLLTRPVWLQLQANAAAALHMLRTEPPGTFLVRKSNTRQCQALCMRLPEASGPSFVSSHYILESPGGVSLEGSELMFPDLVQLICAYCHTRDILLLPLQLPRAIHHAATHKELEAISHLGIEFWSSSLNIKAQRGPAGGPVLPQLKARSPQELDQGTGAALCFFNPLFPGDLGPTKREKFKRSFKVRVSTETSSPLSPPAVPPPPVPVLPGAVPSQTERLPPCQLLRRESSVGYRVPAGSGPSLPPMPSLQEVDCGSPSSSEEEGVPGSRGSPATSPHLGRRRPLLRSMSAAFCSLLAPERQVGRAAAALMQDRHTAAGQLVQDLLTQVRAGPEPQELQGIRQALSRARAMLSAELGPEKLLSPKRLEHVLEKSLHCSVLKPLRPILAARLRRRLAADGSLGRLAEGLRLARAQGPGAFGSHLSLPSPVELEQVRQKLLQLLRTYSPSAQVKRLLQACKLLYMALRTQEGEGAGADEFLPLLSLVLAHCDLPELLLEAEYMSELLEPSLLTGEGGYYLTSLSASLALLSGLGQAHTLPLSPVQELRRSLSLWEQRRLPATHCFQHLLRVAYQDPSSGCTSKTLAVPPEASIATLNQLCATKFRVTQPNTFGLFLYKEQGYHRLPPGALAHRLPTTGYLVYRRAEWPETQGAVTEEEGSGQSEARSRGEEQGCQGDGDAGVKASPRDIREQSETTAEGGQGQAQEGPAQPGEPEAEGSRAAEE
ARNT TACC3 PPI: ARNT/TACC3 interaction disruption. AlphaScreen His-ARNT PAS-B/GST-TACC3 binding, luminescence; TACC3 fragment carries E629A point mutation. actives 0.66% (n = 390,000). inhibition, % at 9.99 µM. AID 623870;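 active = mean inhibition of replicates at least 50% and at least half of replicates each reaching 50%; inconclusive = half or more replicates reach 50% but mean below 50%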
AI-2 QS modul: modulators of Vibrio harveyi AI-2 quorum sensing system. Vibrio harveyi JMH597 AI-2 luminescence/OD600 ratio, 9 h; hits give low values; strain lacks LuxN and CqsS sensors; 0 = neutral-control median. activity change, % at 7.5 µM. actives 0.4% (n = 300,000); in the data active = activity change below about -75%, passing the limit was not always enough; inconclusive = no clear call, values can overlap the other calls;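 also: luminescence divided by OD600 gain over 9 h not by final OD600 alone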
JMH597 growth: retest: blocks Vibrio harveyi JMH597 growth; actives 1% (n = 750); growth inhibition, % at 7.5 µM; AID 2726; shares compounds with AI-2 QS modul; OD600 absorbance, 9 h; lacks LuxN and CqsS sensors;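 active = every replicate shows growth inhibition above 50%; inconclusive = at least half, but not all, replicates pass that cutoff; inactive = fewer than half of replicates pass it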
BB721 lum counter: retest counter-screen: lowers luminescence of constitutive-QS Vibrio harveyi BB721. shares compounds with AI-2 QS modul. 9 h. inhibition, % at 7.5 µM. actives 95% (n = 750). AID 2727;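 active = inhibition above about 80% in every replicate, not just on average, limit read from the data; inconclusive = at least half of replicates past the limit, but not all; inactive = fewer than half of replicates past the limit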
BB721 growth: retest Vibrio harveyi BB721 growth inhibition; AID 2728; shares compounds with AI-2 QS modul; growth inhibition, % at 7.5 µM; OD600 absorbance, 9 h; actives 3% (n = 750);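 active = every replicate shows growth inhibition above 50%; inconclusive = at least half but not all replicates above 50% inhibition; inactive = under half of replicates above 50% inhibition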
JMH597 AI-2 mod: Vibrio harveyi AI-2 signaling luminescence modulation – JMH597 strain, confirmation; shares compounds with AI-2 QS modul; Vibrio harveyi JMH597 AI-2 quorum sensing luminescence, 9 h; luxN and CqsS knockout, AI-2 only; inhibition, % at 7.5 µM; actives 97% (n = 750); AID 2736;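 active = every replicate shows more than 75% inhibition of signal versus neutral control wells; inconclusive = half to three quarters of replicates exceed 75% inhibition; inactive = fewer than half of replicates exceed 75% inhibition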
Of the large screens only hits and unclear results are named; the others gave an inactive call (follow-up assays come after a bar, where shown). This is a sample that favours compounds with a hit; in the whole collection about 1.5% have one here.

CC(C)NC(=O)Nc1ccc2c(c1)C(=O)N([C@@H](C)CO)C[C@@H](C)[C@H](CN(C)Cc1ccc(C(F)(F)F)cc1)OCCCC[C@H](C)O2	none (no result: HGIII-sPLA2 inh, Rin1 Abl inh, AI-2 QS modul)
O=C(CCl)NN1C(=O)NC(c2ccccc2)(c2ccccc2)C1=O	AI-2 QS modul -95 | JMH597 growth inactive | BB721 lum counter 98 | BB721 growth inactive | JMH597 AI-2 mod 98
O=C(O)C[C@@H]1CC[C@H](NC(=O)c2ccccc2F)[C@H](CO)O1	none (no result: HGIII-sPLA2 inh, Rin1 Abl inh, AI-2 QS modul)
O=C1COc2ccc(C(=O)COC(=O)Cc3ccccc3F)cc2N1	AI-2 QS modul -83 | JMH597 growth inactive | BB721 lum counter 88 | BB721 growth inactive | JMH597 AI-2 mod 91
CCc1ccc(CNC(=O)Cn2nc(-c3ccc(C)cc3)ccc2=O)cc1	AI-2 QS modul -79 (no result: HGIII-sPLA2 inh, Rin1 Abl inh, ARNT TACC3 PPI) | JMH597 growth inactive | BB721 lum counter 90 | BB721 growth inactive | JMH597 AI-2 mod 94
CCC(=O)N1C[C@@H](O)COC[C@H]2O[C@@H](CC(=O)NC)CC[C@@H]21	none (no result: HGIII-sPLA2 inh, Rin1 Abl inh, AI-2 QS modul)
O=C1COc2ccc(C(=O)COC(=O)Cc3ccsc3)cc2N1	AI-2 QS modul -85 (no result: ARNT TACC3 PPI) | JMH597 growth inactive | BB721 lum counter 95 | BB721 growth inactive | JMH597 AI-2 mod 97
O=S(=O)(NCCSc1ccc(Cl)cc1)c1ccc(F)cc1	none
Fc1ccc(-c2nnn(Cc3nc4ccccc4s3)n2)cc1	AI-2 QS modul -90 | JMH597 growth inactive | BB721 lum counter 98 | BB721 growth inactive | JMH597 AI-2 mod 98
CC(C)c1c(C(=O)N/N=C/c2ccc3c(c2)OCO3)nnn1-c1nonc1N	none
CCCCn1c(=NC(C)=O)c(C#N)cc2c(=O)n3cccc(C)c3nc21	none
Cc1ccc(SCCNS(=O)(=O)c2ccc(F)cc2)cc1	AI-2 QS modul -94 | JMH597 growth inactive | BB721 lum counter 94 | BB721 growth inactive | JMH597 AI-2 mod 95
CC(C)NC(=O)N[C@H]1CC[C@H](CCNC(=O)C2CCC2)O[C@@H]1CO	none (no result: HGIII-sPLA2 inh, Rin1 Abl inh, AI-2 QS modul)
CC(C)CC1(C)NC(=O)N(CC(=O)Nc2ccc3c(c2)CCC3)C1=O (stereo not drawn)	AI-2 QS modul -85 | JMH597 growth inactive | BB721 lum counter 90 | BB721 growth inactive | JMH597 AI-2 mod 94
S=c1nc[nH]c2c1[nH]c1ccccc12	none
O=C(c1cc(-c2ccc(O)cc2)on1)N1CCCCCC1	AI-2 QS modul -78 (no result: ARNT TACC3 PPI) | JMH597 growth inactive | BB721 lum counter 93 | BB721 growth inactive | JMH597 AI-2 mod 96
CCCCNC(=O)CN(c1cccc(F)c1)S(C)(=O)=O	none
COc1cccc(C#Cc2ccc([C@@H]3[C@@H](C#N)N[C@@H]3CO)cc2)c1	none (no result: HGIII-sPLA2 inh, Rin1 Abl inh, AI-2 QS modul)
Cc1ccc(-c2cc(NC(=O)c3ccccc3[N+](=O)[O-])n[nH]2)cc1	AI-2 QS modul -95 | JMH597 growth inactive | BB721 lum counter 97 | BB721 growth inactive | JMH597 AI-2 mod 98
O=C(O)c1ccc(N/N=C/c2ccc(-c3ccc(Cl)cc3Cl)o2)cc1	AI-2 QS modul -90 | JMH597 growth inactive | BB721 lum counter 98 | BB721 growth inactive | JMH597 AI-2 mod 97
c1ccc(CSc2nnc(-c3ccncc3)o2)cc1	AI-2 QS modul -88 | JMH597 growth inactive | BB721 lum counter 95 | BB721 growth inactive | JMH597 AI-2 mod 96
COc1ccc(S(=O)(=O)N(C)C[C@@H]2Oc3ccc(NC(=O)Cc4cn(C)c5ccccc45)cc3CC(=O)N([C@H](C)CO)C[C@H]2C)cc1	none (no result: HGIII-sPLA2 inh, Rin1 Abl inh, AI-2 QS modul)
Cc1ccccc1-c1nnc(SCc2ccccc2)o1	AI-2 QS modul -96 | JMH597 growth inactive | BB721 lum counter 99 | BB721 growth inactive | JMH597 AI-2 mod 99
O=C(c1ccc(OC2CCN(C/C=C/c3ccccc3)CC2)cc1)N1CCCC1	none
O=C(COC(=O)C1CC1)Nc1ccc(Oc2ccccc2)cc1	AI-2 QS modul -82 | JMH597 growth inactive | BB721 lum counter 89 | BB721 growth inactive | JMH597 AI-2 mod 94
CN(C)S(=O)(=O)c1ccc(NC(=O)COc2ncnc3sccc23)cc1	AI-2 QS modul -97 | JMH597 growth inactive | BB721 lum counter 100 | BB721 growth inactive | JMH597 AI-2 mod 100
CCSc1nsc(NC(=O)Nc2ccc(F)cc2F)n1	AI-2 QS modul inconclusive (no result: HGIII-sPLA2 inh) | JMH597 growth 82 | BB721 lum counter 94 | BB721 growth inconclusive | JMH597 AI-2 mod 99
Cc1ncn(-c2ccc(C(=O)Oc3ccccc3)cn2)n1	AI-2 QS modul -87 | JMH597 growth inactive | BB721 lum counter 93 | BB721 growth inactive | JMH597 AI-2 mod 96
O=C1/C(=C/c2ccc(O)c(O)c2)SC(=S)N1Nc1ccccc1	none (no result: HGIII-sPLA2 inh)
COc1ccc(-c2ccc3c(c2)O[C@H](CN(C)C)[C@@H](C)CN([C@H](C)CO)S3(=O)=O)cc1	none (no result: HGIII-sPLA2 inh, Rin1 Abl inh, AI-2 QS modul)
Cc1ccc(NC(=O)Cn2nc(C)c3ccccc3c2=O)cc1F	AI-2 QS modul -93 | JMH597 growth inactive | BB721 lum counter 99 | BB721 growth inactive | JMH597 AI-2 mod 99
COc1ccccc1C/C(N)=N/OC(=O)c1cccs1	none
COC(=O)NCc1ccc(Cl)c(Cl)c1	none
c1ccc2cc(Cn3ccc4ccc(-c5ccc6ccn(Cc7ccc8ccccc8c7)c6c5)cc43)ccc2c1	none (no result: Rin1 Abl inh, ARNT TACC3 PPI, AI-2 QS modul)
O=C(COc1ncnc2ccccc12)Nc1ccc(Cl)c([N+](=O)[O-])c1	AI-2 QS modul -97 | JMH597 growth inactive | BB721 lum counter 100 | BB721 growth inactive | JMH597 AI-2 mod 100
Cc1cccc(S(=O)(=O)N[C@H]2CC[C@H](CCNS(=O)(=O)c3ccccc3F)O[C@H]2CO)c1	none (no result: HGIII-sPLA2 inh, Rin1 Abl inh, AI-2 QS modul)
CC1(c2ccc(Cl)cc2)NC(=O)N(CC(=O)Nc2ccc(F)cc2)C1=O (stereo not drawn)	AI-2 QS modul -78 | JMH597 growth inactive | BB721 lum counter 86 | BB721 growth inactive | JMH597 AI-2 mod 89
O=C(O)c1cccnc1Sc1ccc(Br)cc1	AI-2 QS modul -84 | JMH597 growth inactive | BB721 lum counter 97 | BB721 growth inactive | JMH597 AI-2 mod 97
CO[C@H]1CN(C)C(=O)c2cc(NS(=O)(=O)CC(F)(F)F)ccc2OC[C@H](C)N(Cc2ccccn2)C[C@@H]1C	none (no result: HGIII-sPLA2 inh, Rin1 Abl inh, AI-2 QS modul)
COc1ccc(NC(=O)Nc2ccc3c(c2)C(=O)N([C@@H](C)CO)C[C@@H](C)[C@@H](CN(C)C(=O)C2CCCCC2)OCCCC[C@@H](C)O3)cc1	none (no result: HGIII-sPLA2 inh, Rin1 Abl inh, AI-2 QS modul)
COc1cc([N+](=O)[O-])ccc1NC(=O)COC(=O)C=C(C)C	none
COc1ccc(NC(=O)CSCC(=O)N(C)CC(=O)Nc2ccc(Cl)c(C(F)(F)F)c2)cc1	AI-2 QS modul -80 | JMH597 growth inactive | BB721 lum counter 89 | BB721 growth inactive | JMH597 AI-2 mod 91
